# PubChem BioAssay
# Values joined by “and” are separate entries in the source; they are usually repeats but may differ in a detail not shown here. Equal values may be shown once. Active and inactive are the calls of the source.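 How the source made its calls, unless noted: active means at least 20% inhibition of 6-phosphogluconate dehydrogenase activity; inactive means the rest.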
# Experiments:
# [1] = target: 6-phosphogluconate dehydrogenase, decarboxylating (Homo sapiens) (UniProt P52209); test: 6PGD enzyme inhibitors, primary screen, biochemical, human, recombinant enzyme, NADPH absorbance (AID 1159550); conditions: recombinant 6PGD, NADPH absorbance 341 nm; at 10 µM; stronger effect = higher value
# 6-phosphogluconate dehydrogenase, decarboxylating (Homo sapiens), sequence (P52209 whole entry, looked up): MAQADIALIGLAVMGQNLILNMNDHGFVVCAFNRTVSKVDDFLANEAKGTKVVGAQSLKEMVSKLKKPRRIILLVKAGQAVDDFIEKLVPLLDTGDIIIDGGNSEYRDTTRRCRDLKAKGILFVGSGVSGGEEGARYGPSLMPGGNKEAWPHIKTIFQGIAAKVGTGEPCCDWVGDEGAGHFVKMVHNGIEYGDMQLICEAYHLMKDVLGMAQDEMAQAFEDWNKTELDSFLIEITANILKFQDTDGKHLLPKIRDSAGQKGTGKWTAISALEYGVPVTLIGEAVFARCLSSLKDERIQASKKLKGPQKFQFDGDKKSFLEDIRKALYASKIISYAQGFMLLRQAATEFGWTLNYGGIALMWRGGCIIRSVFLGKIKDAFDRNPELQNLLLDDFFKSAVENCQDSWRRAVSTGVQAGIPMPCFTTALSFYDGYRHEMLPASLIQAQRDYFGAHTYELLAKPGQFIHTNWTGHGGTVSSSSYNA
# [2] = polyglutamine-triggered caspase-3 activation inhibitors, cell-based (AID 1583); conditions: polyglutamine-induced caspase-3 activation, cell assay; stronger effect = higher value;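 tested at 10 µM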
# [3] = suppressors of polyQ aggregation in yeast, 75Q-TubU reporter (AID 1593); conditions: Yeast 75Q polyglutamine aggregation reporter
# [4] = inhibitors of mitochondrial cytochrome c release, biochemical, purified mitochondria (AID 1603); conditions: stronger effect = lower value;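 further: mouse liver mitochondria challenged with calcium chloride; signal normalized to the plate average as 100%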
# [5] = liver-stage malaria parasite growth inhibition, primary screen, cell-based, HepG2, luciferase luminescence, HepG2 viability (AID 624349; in the data active means parasite load remaining mostly below about 12%, no sharp cut-off; inactive means mostly above about 10%;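 further: 100% = mean of DMSO negative control wells on the same plate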); conditions: P. berghei liver stage in HepG2, luciferase luminescence, concentration not given here; parasite load remaining: stronger effect = lower value; viability: measured here: HepG2 viability without parasites
# [6] = differential killing of epithelial or mesenchymal cells, primary screen, imaging, PC-3E GFP, TEM4-18 mCherry, co-culture (AID 1345086;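 active means compounds killing one labelled cell type while sparing the other, by normalised counts and ratio limits, not self-fluorescent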;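 on all read-outs here: cells exposed to compound for 72 h before imaging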;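 on red/green cell ratio (normalised): normalised mesenchymal count divided by normalised epithelial count so high means epithelial killing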); conditions: imaging cell counts, at 1 µM; for red/green cell ratio (normalised): actives lie on both sides
# [7] = system: Aerobactin synthetase IucA (Klebsiella pneumoniae hvKP1); test: Biochemical IucA enzyme inhibition primary screen of the Spectrum library (AID 1346200; call rule not given here;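 further: 100% = wells without compound and 0% = wells lacking enzyme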); conditions: malachite green pyrophosphate, A620, at 8 µM, stronger effect = lower value
# [8] = survival rescue of mitochondrial mutant cells in low glucose, primary screen, MELAS cybrids, Rieske KO mouse fibroblasts, CellTiter-Glo (AID 1508586;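 active means mean z-score across replicates of 1.96 or higher in either the MELAS or the Rieske mutant cell line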;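 further: z relative to plate mean and SD of compound and empty wells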)
# [9] = target: NAD(+) hydrolase SARM1 (Homo sapiens) (UniProt Q6SZW1); test: SARM1 TIR NADase inhibitors, cell lysate, NAD-Glo luminescence (AID 1508614;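 active means compound whose remaining NAD level is above about 45 nM, limit read from the data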); conditions: SAM-TIR HEK293T lysate NADase, at 1 µM, stronger effect = higher value
# NAD(+) hydrolase SARM1 (Homo sapiens), sequence (Q6SZW1 whole entry, looked up, the tested form may be a part): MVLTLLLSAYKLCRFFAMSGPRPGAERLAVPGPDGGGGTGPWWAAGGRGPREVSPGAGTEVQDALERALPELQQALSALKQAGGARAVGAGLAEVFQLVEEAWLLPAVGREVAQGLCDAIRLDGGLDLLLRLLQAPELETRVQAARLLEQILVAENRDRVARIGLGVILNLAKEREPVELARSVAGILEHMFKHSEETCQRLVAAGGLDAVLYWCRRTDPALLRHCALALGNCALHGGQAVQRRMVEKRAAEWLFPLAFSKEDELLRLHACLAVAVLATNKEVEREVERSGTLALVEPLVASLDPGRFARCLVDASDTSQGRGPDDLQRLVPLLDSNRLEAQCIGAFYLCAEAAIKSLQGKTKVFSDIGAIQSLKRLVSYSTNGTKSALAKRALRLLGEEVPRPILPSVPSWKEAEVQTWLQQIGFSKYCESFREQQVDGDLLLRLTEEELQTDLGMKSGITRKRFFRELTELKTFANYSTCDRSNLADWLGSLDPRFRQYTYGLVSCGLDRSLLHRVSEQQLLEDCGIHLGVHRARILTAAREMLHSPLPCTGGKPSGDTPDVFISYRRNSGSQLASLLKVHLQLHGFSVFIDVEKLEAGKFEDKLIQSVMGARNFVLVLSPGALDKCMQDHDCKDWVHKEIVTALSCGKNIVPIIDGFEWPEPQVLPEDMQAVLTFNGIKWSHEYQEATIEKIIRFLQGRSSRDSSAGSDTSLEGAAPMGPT
# [10] = target: Mitogen-activated protein kinase 7 (Homo sapiens) (UniProt Q13164); test: ERK5 transactivation activators in reporter cells, primary screen, cell-based, HTS (AID 1508626;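 active means luciferase signal above three times the same-plate solvent-only control wells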;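 further: luciferase driven by Gal4-ERK5 fusion binding five Gal4 sites before minimal TATA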); conditions: HeLa Gal4-ERK5 transactivation, 18 h, at 5 µM, stronger effect = higher value
# Mitogen-activated protein kinase 7 (Homo sapiens), sequence (Q13164 whole entry, looked up, the tested form may be a part): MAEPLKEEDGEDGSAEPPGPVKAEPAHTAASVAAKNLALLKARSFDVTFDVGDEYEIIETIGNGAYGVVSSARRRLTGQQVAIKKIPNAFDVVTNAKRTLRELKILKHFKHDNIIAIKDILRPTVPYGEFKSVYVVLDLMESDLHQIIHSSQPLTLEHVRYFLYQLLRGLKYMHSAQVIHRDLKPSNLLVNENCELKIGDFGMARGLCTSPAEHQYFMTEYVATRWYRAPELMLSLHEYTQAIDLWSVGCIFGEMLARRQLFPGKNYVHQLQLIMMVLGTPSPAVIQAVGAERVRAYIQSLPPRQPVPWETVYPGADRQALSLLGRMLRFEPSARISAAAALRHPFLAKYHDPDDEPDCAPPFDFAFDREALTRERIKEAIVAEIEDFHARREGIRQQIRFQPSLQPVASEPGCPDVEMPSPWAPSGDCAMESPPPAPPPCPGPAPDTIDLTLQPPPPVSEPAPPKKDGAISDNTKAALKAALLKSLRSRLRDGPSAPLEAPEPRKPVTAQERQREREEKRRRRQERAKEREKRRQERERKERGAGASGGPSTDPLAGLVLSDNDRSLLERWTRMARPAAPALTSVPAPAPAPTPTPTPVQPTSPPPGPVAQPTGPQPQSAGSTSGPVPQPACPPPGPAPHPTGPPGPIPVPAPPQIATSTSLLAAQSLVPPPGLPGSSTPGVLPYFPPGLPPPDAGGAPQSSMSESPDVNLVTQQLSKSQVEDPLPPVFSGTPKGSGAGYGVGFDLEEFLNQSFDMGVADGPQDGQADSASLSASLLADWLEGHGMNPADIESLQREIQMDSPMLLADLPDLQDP
# [11] = sensitizers of A549 cells to miR-34 induction, primary screen, imaging, A549 dox-inducible miR-34, nuclei and caspase counts (AID 1347080;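 active means compounds whose cell count with miR-34 switched on is under 0.7 times the count with it off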); conditions: A549 miR-34 inducible, Hoechst nuclei count, 48 h
# [12] = hESC survival regulators, cell-based (AID 493140; call rule not given here;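 further: cells exposed to compounds for four days before counting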); conditions: human embryonic stem cell survival screen; stronger effect = higher value
# [13] = measured here: epithelial PC-3E GFP cell survival
# [14] = measured here: mesenchymal TEM4-18 mCherry cell survival
# [15] = MELAS cybrid survival, CellTiter-Glo 48 h, stronger effect = higher value
# [16] = Rieske KO mouse fibroblast survival, CellTiter-Glo 72 h
# [17] = measured here: relative caspase fold change +Dox/-Dox
# [18] = measured here: total cells with miR-34 induction, stronger effect = lower value
# [19] = measured here: total cells without miR-34 induction
structure (smiles),measurement,setting,value
CC[C@H]1/C=C\C=C\C[C@H](C)[C@@H](O)[C@](C)(O)C(=O)[C@H](C)[C@@H](O)C(C)C(=O)[C@H](C)[C@H](O)[C@@H](C)/C=C/C(=O)OC2C(C)[C@H](CC1)O[C@@]1(CC[C@@H](C)[C@@H](CC(C)O)O1)[C@@H]2C (some centres not stated),inhibition,[1],-4.41% (inactive)
CCC1(O)CC(OC2CC(N(C)C)C(O)C(C)O2)c2c(cc3c(c2O)C(=O)c2c(O)ccc(O)c2C3=O)C1C(=O)OC (configuration not stated),inhibition,[1],-0.278% (inactive)
C[C@]12CCC3C(CC[C@H]4C[C@@H](Cl)CC[C@]34C)C1CCC2=O (some centres not stated),inhibition,[1],-16.8% (inactive)
CC[C@@H](CO)NC(=O)[C@@H]1C=C2c3cccc4[nH]cc(c34)C[C@H]2N(C)C1,inhibition,[2],8.64%
same,score,[3],1.38
same,cytochrome c release ratio,[4],0.5
same,parasite load remaining,[5],65.8% (inactive) and 65.3% (inactive) and 59.9% (inactive)
same,viability,[5],103% and 77.1% and 98.3%
same,inhibition,[1],10.6% (inactive)
same,red/green cell ratio (normalised),[6],0.98 (inactive)
same,normalised cell number,[6]; [13],0.88
same,normalised cell number,[6]; [14],0.87
same,activity remaining,[7],97% (inactive)
same,z-score,[8]; [15],0.332 (inactive)
same,z-score,[8]; [16],0.352
same,remaining NAD,[9],10 nM (inactive)
same,luciferase signal,[10],60 AU (inactive)
C/C=C(\C)C(=O)OC1CCC2(C)C3CCC4C5(O)CC(O)C6(O)C(CN7CC(C)CCC7C6(C)O)C5(O)CC42OC13O (configuration not stated),inhibition,[1],6.21% (inactive)
c1ccc2c3c([nH]c2c1)CNCC3,parasite load remaining,[5],59.9% (inactive)
same,viability,[5],85.2%
same,inhibition,[1],-0.853% (inactive)
same,fold change,[11]; stronger effect = lower value,0.984 (inactive)
same,fold change,[11]; [17],1.28
same,cell count,[11]; [18],7470
same,cell count,[11]; [19],7600
ClC1=C(Cl)[C@@]2(Cl)[C@@H]3[C@H]4C[C@@H]([C@H]5O[C@@H]45)[C@H]3[C@@]1(Cl)C2(Cl)Cl,inhibition,[1],-14% (inactive)
FC(F)(F)c1cccc(N2CCNCC2)c1,inhibition,[2],28.1%
same,score,[3],1.15
same,cytochrome c release ratio,[4],0.84
same,parasite load remaining,[5],134% (inactive)
same,viability,[5],71.2%
same,inhibition,[1],7.13% (inactive)
same,activity remaining,[7],116% (inactive)
same,fold change,[11]; stronger effect = lower value,0.923 (inactive)
same,fold change,[11]; [17],1.38
same,cell count,[11]; [18],9590
same,cell count,[11]; [19],10400
COc1ccc2[nH]cc(CCN)c2c1,parasite load remaining,[5],58.9% (inactive)
same,viability,[5],68.9%
same,inhibition,[1],0.367% (inactive)
same,red/green cell ratio (normalised),[6],0.84 (inactive)
same,normalised cell number,[6]; [13],1.18
same,normalised cell number,[6]; [14],0.99
same,activity remaining,[7],83.6% (inactive)
same,fold change,[11]; stronger effect = lower value,1.03 (inactive) and 0.901 (inactive)
same,fold change,[11]; [17],1.64 and 1.2
same,cell count,[11]; [18],10600 and 8900
same,cell count,[11]; [19],10300 and 9880
O=c1c2ccccc2[se]n1-c1ccccc1,inhibition,[2],12.1%
same,score,[3],0.32
same,cytochrome c release ratio,[4],1.88
same,survival,[12],0.417 (inactive)
same,parasite load remaining,[5],54.1% (inactive) and 46.2% (inactive)
same,viability,[5],93.6% and 69.7%
same,inhibition,[1],51.1% (active)
same,red/green cell ratio (normalised),[6],0.87 (inactive)
same,normalised cell number,[6]; [13],1.06
same,normalised cell number,[6]; [14],0.92
same,activity remaining,[7],-2.27% (active)
same,z-score,[8]; [15],-1.8
same,z-score,[8]; [16],2.16
same,remaining NAD,[9],10 nM (inactive)
NC(=O)CS(=O)C(c1ccccc1)c1ccccc1 (configuration not stated),parasite load remaining,[5],153% (inactive) and 44.2% (inactive) and 93% (inactive)
same,viability,[5],83% and 104% and 71.7%
same,inhibition,[1],-7.07% (inactive)
same,red/green cell ratio (normalised),[6],1.19 (inactive)
same,normalised cell number,[6]; [13],1.04
same,normalised cell number,[6]; [14],1.24
same,activity remaining,[7],120% (inactive)
same,fold change,[11]; stronger effect = lower value,0.912 (inactive) and 0.928 (inactive) and 0.913 (inactive)
same,fold change,[11]; [17],0.934 and 0.471 and 9.69
same,cell count,[11]; [18],8970 and 9060 and 12100
same,cell count,[11]; [19],9830 and 9770 and 13200
same,z-score,[8]; [15],0.264 (inactive)
same,z-score,[8]; [16],0.0685
same,remaining NAD,[9],10 nM (inactive)
same,luciferase signal,[10],40 AU (inactive)
